esBAF inh = inhibitors of esBAF chromatin remodeling in mouse ES cells. Bmi1-luciferase knock-in reporter, 24 h; 100% = twice the neutral-well signal. reporter increase, % at 12.5 µM. actives 2% (n = 350,000); in the data active means activation above about 40%; inconclusive means no clear call, values can overlap the other calls;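 further: 0% = median of the plate's neutral control wells and 100% = double that signal; a rise in the Bmi1 reporter signal indicates esBAF inhibition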
EBV LMP1 NFkB = reduces LMP1-driven NF-kappaB luciferase signal | AID 504558 | LMP1-induced NF-kappaB luciferase reporter cells, luminescence | inhibition, % at 12.5 µM | actives 0.69% (n = 350,000); in the data active means inhibition above about 41%; inconclusive means no clear call, values can overlap the other calls;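 further: 0% = neutral control wells and 100% = reference inhibitor control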
MITF TRPM1 HTS = increases MITF-driven TRPM1 promoter luciferase signal; AID 588334; activation, % at 12.5 µM; actives 0.75% (n = 300,000); SK-MEL-5 TRPM1-promoter luciferase, 24 h; % of positive control, neutral wells = 0;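 active means mean activation of at least 80% with every replicate also reaching 80%; inconclusive means mean reaches 80% but some replicate falls short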;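 further: 0% = neutral control wells and 100% = parthenolide positive control wells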
C2C12 statin = suppression of simvastatin myotoxicity; rescue of ATP level, % at 7.49 µM; AID 602340; C2C12 myotubes + simvastatin, ATP luminescence, 48 h; scaled: DMSO 0, geranylgeraniol control 100; actives 0.78% (n = 330,000);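 active means mean ATP rescue above about 67%, or every replicate alone reaching that limit, limit read from the data, passing the limit was not always enough; inconclusive means no clear call, values can overlap the other calls; inactive means mean under the limit and some replicate under it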;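 further: myotubes were challenged with 10 µM simvastatin during compound exposure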
Wnt act = Wnt/beta-catenin pathway activation; Wnt/beta-catenin reporter cell assay, activator, plate reader; activation, % at 9.35 µM; actives 1.2% (n = 300,000); in the data active means activation above about 30%, passing the limit was not always enough; inconclusive means no clear call, values can overlap the other calls;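 further: 0% = neutral control wells and 100% = positive control wells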
MITF TRPM1 inh = MITF TRPM1 promoter inhibition in SK-MEL-5 cells. SK-MEL-5 TRPM1 promoter luciferase, 24 h. inhibition, % at 12.5 µM. actives 0.83% (n = 330,000). AID 488899;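 active means mean inhibition across replicates of 60% or more, whatever share of single replicates reaches that level; inconclusive means some that reach 60%, reason not given; inactive means mean inhibition across replicates below 60%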
Active calls of the source: *; ? = inconclusive; . = not tested or not shown. The list is not random: actives were taken first. Their share in the collection is about 4%.

SMILES	esBAF inh	EBV LMP1 NFkB	MITF TRPM1 HTS	C2C12 statin	Wnt act	MITF TRPM1 inh
O=C(Nc1ccc(N2CCCC2)c(Cl)c1)c1cccc(-c2cc3ccccc3oc2=O)c1	.	0	10	.	1	-11
Cc1ccc(NC(=O)CCNS(=O)(=O)c2ccccc2)c(C(=O)c2ccccc2)c1	.	2	-16	.	.	15
Cc1nn(Cc2ccccc2)c(C)c1NC(=O)c1noc2c1CCc1ccccc1-2	-4	4	2	1	.	-3
Cc1nn2c(C)c(C(=O)Nc3ccccc3)cnc2c1C#N	0	4	6	-10	-3	-8
COc1ccccc1CNCCS(=O)(=O)NCc1ccccc1OC	-4	-1	-3	-15	-2	2
Cc1ccc(NCc2ccccc2)cc1	.	-5	20	.	9	-17
CC(O)CNc1nc2ccccc2n1-c1ncnc2sc3c(c12)CCC3 (configuration not stated)	3	9	-3	114*	-4	8
CCC(=O)N(C)C[C@H]1Oc2cc(-c3ccccc3OC)ccc2S(=O)(=O)N([C@@H](C)CO)C[C@@H]1C	10	.	.	-12	.	.
Cc1noc(C)c1S(=O)(=O)Nc1ccc2c(c1)CC(=O)N([C@H](C)CO)C[C@@H](C)[C@H](CN(C)Cc1ccc(-c3ccccc3)cc1)O2	1	.	.	111*	.	.
CSc1nc(-c2ccc(F)cc2)cc(=O)[nH]1	.	3	11	.	-3	-13
COc1ccc(NC(=O)CSCc2ccccc2C)cc1	67*	-22	21	-2	.	-19
CC1CCc2c(C(=O)Nc3ccccn3)csc2C1 (configuration not stated)	.	-41	75	.	52*	-70
Nc1nnnn1/N=C/c1cc(Cl)ccc1O	4	4	-10	-7	0	1
Cc1ccc(-c2nc3ccsc3c(=O)o2)cc1	.	-15	-6	.	50*	9
COc1ccc(-c2cc([C@H]3[C@H]4C=CC[C@@H](C)[C@@H]4C(=O)N3Cc3ccccc3)ccc2F)cc1OC	48*	11	53	10	12	-51
COc1ccc(S(=O)(=O)N(C)C[C@@H]2OCCCC[C@H](C)Oc3ccc(NS(=O)(=O)c4cn(C)cn4)cc3C(=O)N([C@H](C)CO)C[C@@H]2C)cc1	2	.	.	.	.	.
CC(C)CCNC(=O)C1CCN(S(=O)(=O)c2ccc3c(c2)CC(C)N3C(=O)C2CC2)CC1 (configuration not stated)	-3	54*	-13	-10	-2	16
CCN1C(=O)CC(Sc2ccccc2C(=O)O)C1=O (configuration not stated)	-4	-3	-10	159*	.	9
CCCCCc1cccnc1	-6	-1	-8	6	8	8
O=C1OC(c2ccccc2)=C/C1=C/c1cccs1	26*	-26	7	.	3	-3
CCOC(=O)C1=C(CSc2nc(-c3ccccc3)ccc2C#N)OC(N)=C(C#N)C1c1ccc(OC)cc1 (configuration not stated)	54*	-29	72	-2	.	-77
CCCS(=O)(=O)N1CCCC(C(=O)NCCN(C)Cc2ccccc2)C1 (configuration not stated)	9	0	-6	1	.	8
Cc1ccc2nc(C(O)C(O)c3nc4ccc(C)cc4[nH]3)[nH]c2c1 (configuration not stated)	43*	-37	.	-10	27	-46
O=C(Nc1cccc(Cl)c1)Nc1ccnc(-c2cccnc2)n1	.	58*	3	.	-6	2
Cc1nc(-c2ccc(Cl)cc2)sc1C1(C)CC(c2cccc(Cl)c2)=NO1 (configuration not stated)	21	4	39	7	11	-35
SMILES	esBAF inh	EBV LMP1 NFkB	MITF TRPM1 HTS	C2C12 statin	Wnt act	MITF TRPM1 inh
Cc1ccc(OCC(=O)Nc2ccccc2[N+](=O)[O-])c(Br)c1	.	-51	79	.	64*	-78
C[C@@H]1CN([C@@H](C)CO)C(=O)Cc2cc(NS(=O)(=O)c3ccc(Cl)cc3)ccc2O[C@H]1CN(C)Cc1ccc2c(c1)OCO2	-3	.	.	99*	.	.
C[C@H]1CCCCO[C@H](CN(C)S(=O)(=O)c2ccccc2)[C@@H](C)CN([C@@H](C)CO)C(=O)c2cc(NS(=O)(=O)c3cn(C)cn3)ccc2O1	3	.	.	.	.	.
Cc1ccc(OCC(O)CNC(=O)c2ccccc2C(=O)O)cc1 (configuration not stated)	5	0	9	105*	.	-7
COc1ccc(C(=O)c2ccc(-c3ccc(OC)cc3)nc2)cc1	6	.	20	0	-1	-60
COC(CNC(=O)c1ccc(N2CCC3(CC2)OCCO3)c([N+](=O)[O-])c1)OC	.	51*	2	.	-2	-1
COc1ccc(OC)c(NC(=O)c2nc(S(=O)(=O)Cc3ccccc3)ncc2Cl)c1	-72	-1	-94	-58	-21	95*
COC(=O)C1(C(=O)OC)C[C@H](/C=C/c2ccccc2)N(Cc2ccccc2OC)[C@@H]1c1cccs1	.	.	.	.	-7	.
O=C1OC(c2ccccc2)c2ccccc21 (configuration not stated)	.	-1	2	.	-2	-1
O=C(Nc1ccc2c(c1)CCC2)c1ccc(Br)o1	47*	-23	32	21	42*	-36
Cc1cccc(C(=O)NC2C(=O)NNC2c2ccc(Cl)cc2)c1 (configuration not stated)	.	5	-8	.	-1	5
Cc1cc2nc(C3CCCN(C(=O)NCc4ccccc4)C3)[nH]c2cc1C (configuration not stated)	36	-38	39	-23	46*	-36
CC1(C)C(=O)C=CC(=O)C(C)(C)C(=O)C=CC(=O)C(C)(C)C2=CC=C(O2)C(C)(C)C(=O)C=CC1=O	-2	-12	-90	9	-7	92*
CC(C)(C)CC(=O)NC(=S)NCCc1ccccc1	15	11	16	-22	7	-43
COc1ccc(-c2csc(Nc3cccc(C)n3)n2)cc1	27	-72	.	-12	8	-56
COc1ccc(-c2cc(C(=O)NC3CCCC3)no2)cc1	7	-22	67	-31	18	-60
COc1ccc(Nc2ncc(C(=O)O)c3ccccc23)cc1	16	-6	7	1	.	-8
CC(=O)N(c1ccc2oc(=O)sc2c1)S(=O)(=O)c1ccccc1	.	-4	17	.	.	-19
O=C1CS/C(=N/N=C/c2c[nH]c3ccccc23)N1	.	.	.	.	0	.
CC(C)(O)C#Cc1ccc(C(=O)Nc2ccc3c(c2)OCO3)s1	63*	-40	47	-22	31*	-51
Cc1ccc(C)c(-n2ccnc2SCC(=O)Nc2cccc(S(=O)(=O)NC3=NCCC3)c2)c1	-1	1	-8	-1	47*	6
C[n+]1c(-c2ccccc2)cc2c(=Cc3ccccc3)c3ccccc3n21	.	30	-98	.	-6	98*
Nc1nn2cc(-c3ccc(Br)cc3)nc2c2ccccc12	?	-64	55	-26	44*	-48
COc1ccc(-[n+]2c(C)cc(/C=C3\Sc4ccccc4N3C)cc2C)cc1	.	-7	-100	.	.	101*
CN(C)c1ccc(Nc2ccc([N+](=O)[O-])cn2)cc1	50*	-2	.	0	9	-90

Screens deposited in PubChem BioAssay by Broad Institute.
